# In PMC4552634, “A New Set of Chemical Starting Points with Plasmodium falciparum Transmission-Blocking Potential for Antimalarial Drug Discovery” (PLoS ONE, 2015):
# In all, about 13,000 compounds went through this assay and about 3,200 (25%) showed an effect of 50% or more. This is one part of the list.
# Test system: P. falciparum stage V gametocytes
# Design: BacTiter-Glo ATP luminescence viability of purified stage V gametocytes in 384-well plates, per cent inhibition versus DMSO
# Conditions: 48 h, 5 µM; inhibitor
row,SMILES,% Inhibition
1,COc1ccc(-c2cnc3[nH]cc(-c4ccc(C(=O)O)cc4)c3c2)cn1 [TCMDC-136213],14.9%
2,c1csc(-c2nc(N3CCCCC3)ncc2-c2ccsc2)n1 [TCMDC-125370],9.865%
3,COc1ccc(CNCc2ccc(-c3ccc(-c4nc5cc(F)ccc5[nH]4)cc3)cc2)cc1.O=C(O)C(F)(F)F [TCMDC-132725],-52.38%
4,O=C(Nc1cccc(C(F)(F)F)c1)c1ccc(S(=O)(=O)NC2CCN(CC3CCCCC3)CC2)cc1 [TCMDC-132773],84.32%
5,CC(=O)c1ccc2cc(C(=O)NC3CCC(CCN4CCc5ccc(-c6noc(C)n6)cc5CC4)CC3)[nH]c2c1 (centres unmarked) [TCMDC-140072],-66.89%
6,O=C(NC1CCC(N2CCC3(CC2)C(=O)NCN3c2ccccc2)CC1)c1cc2ccccc2[nH]1 (centres unmarked) [TCMDC-132886],76.36%
7,Cc1[nH]c2cc(Cl)ccc2c1C1=CCN(CCCCC2(C)C(=O)Nc3ccccc32)CC1 (centres unmarked) [TCMDC-140945],-53%
8,c1cc(CN2CCN(CCN3CCOCC3)CC2)cc(-c2csc(-c3nc4ccccc4[nH]3)c2)c1 [TCMDC-133921],11.49%
9,COc1cc(C2CCCCC2)c(OC)cc1CC1c2cc(O)c(Cl)cc2CCN1C (centres unmarked) [TCMDC-137539],-5.034%
10,CC(CN(C)C)C(=O)Nc1cccc(-c2ccc(-c3nc4ccccc4[nH]3)cc2)c1 (centres unmarked) [TCMDC-137107],-47.86%
11,COc1cc(C)nc2ccc(NC(=O)c3cc(C(F)(F)F)cc(C(F)(F)F)c3)cc12 [TCMDC-139381],-62.94%
12,CCOc1ccc(CCC(=O)O)cc1OCC [TCMDC-124302],4.043%
13,CN1CCN(CCCN(Cc2ccc(-c3ccc(CNC4CCCC4)cc3)cc2)C(=O)CCC2CCCC2)CC1 [TCMDC-140560],99.06%
14,COc1ccc2nccc([C@@H](O)CN3CCC(NC(=O)COc4nc(SCc5ccc(F)cc5)nc5c4CCC5)CC3)c2c1 [TCMDC-141132],-0.4192%
15,CCn1c(-c2nonc2N)nc2cnc(Oc3cccc(NC(=O)c4ccc(OCCCN5CCCCC5)cc4)c3)cc21 [TCMDC-135764],-4.348%
16,Cc1ccccc1OCCCc1c(C)nc(N)nc1N [TCMDC-138070],-46.3%
17,COC(=O)c1ccc(C2OC3(C(=O)c4ccccc4C3=O)C(OC)=C2Cl)cc1C(C)=O (centres unmarked) [TCMDC-125782],-9.104%
18,Cc1cccc2nc(-c3ccc(-c4cccc(CN5CCC(C(N)=O)CC5)c4)s3)[nH]c12.O=C(O)C(F)(F)F [TCMDC-132690],-2.69%
19,CCNc1cc(-c2cccc(OC)c2)nc(Nc2ccc(F)cc2)n1 [TCMDC-134014],-12.85%

row,SMILES,% Inhibition
1,CN(CCC1CCN(C(=O)/C=C/c2ccc(Cl)c(Cl)c2)CC1)C1CCC(c2c[nH]c3ccccc23)CC1 (centres unmarked) [TCMDC-140107],60.82%
2,COc1cc2nccc(Nc3ccc(Oc4ccccc4)cc3)c2cc1OC.Cl [TCMDC-131917],-23.95%
3,CCc1c(CCNCCCCCCNCCc2ccc3c(c2C)OCO3)ccc2c1OCO2 [TCMDC-132093],97.88%
4,O=C(/C=C/c1ccc(Cl)c(Cl)c1)N1CCC(CN2CCC(Cc3cc4ccccc4[nH]3)CC2)CC1 [TCMDC-140231],13.2%
5,c1ccc2[nH]c(-c3ccc(-c4ccc(CN5CCN(CCN6CCOCC6)CC5)cc4)s3)nc2c1 [TCMDC-133938],11.37%
6,CN1CCC(NCc2cccc(-c3ccc(S(=O)(=O)NCc4ccccc4)c(F)c3)c2)CC1 [TCMDC-132219],107.3%
7,CCN(CC)CCn1c2ccccc2c2ccc(C(=O)Nc3ccc4sc(C)nc4c3)cc21 [TCMDC-135280],-1.763%
8,Cc1cccc2nc(-c3ccc(-c4ccc(CN5CCOCC5)cc4)cc3)[nH]c12.O=C(O)C(F)(F)F [TCMDC-133825],20.49%
9,COCCNC(=O)c1ccc(OC2CCN(CC(C)=Cc3ccccc3)CC2)c(Cl)c1 [TCMDC-124691],9.67%
10,CN(C)CCc1coc2ccc(C(=O)Nc3ccc(-c4ccc(O)cc4)cc3)cc12 [TCMDC-132005],-54.25%
11,CC(C)(C)c1ccc(NC(=O)Nc2ccc(Cn3ncc(N4CCCNCC4)c(Cl)c3=O)cc2)cc1 [TCMDC-133314],-23.28%
12,COc1cccc(CCc2cccc(CNC(C)=O)c2)c1 [TCMDC-139277],-0.06569%
13,CN(C)Cc1cccc(-c2ccc(NC(=O)c3ccc4c(=O)n(Cc5cnn(C)c5)cnc4c3)cc2)c1 [TCMDC-132370],-68.25%
14,COc1ccccc1NC(=O)CSc1nc2cccnc2n1-c1ccccc1OC [TCMDC-123645],66.58%
15,CN1CCC(C(=O)N(Cc2ccc(-c3ccc(CNCCc4ccc(S(C)(=O)=O)cc4)cn3)cc2)C2CCN(Cc3ccccc3)CC2)CC1 [TCMDC-141506],104.7%
16,CNC(=O)c1cc(S(=O)(=O)N2CCN(c3ccccn3)CC2)c(C)s1 [TCMDC-124846],34.83%
17,CN(C)Cc1cccc(-c2ccc(Nc3nccc(NCC(O)c4ccccc4)n3)cc2)c1 (stereo not drawn) [TCMDC-136470],73.29%
18,COc1cc2nc(N3CCC(CNC(=O)c4ccc(NC(=O)c5ccc(Cl)cc5)cc4)CC3)nc(N)c2cc1OC [TCMDC-138712],79.48%
19,COc1ccc(Br)cc1C1C2C(=O)N(c3ccc(Br)cc3)C(=O)C2C2(C(=O)O)CC(OCc3ccccc3)CN12 (centres unmarked) [TCMDC-139264],14.59%
